Data: PubChem BioAssay (NCI)
“And” between values parts separate entries of the source, which are not always exact repeats. Equal entries are not always repeated. About 83,000 compounds went through this panel and 20% of them were active in at least one assay; those are over-represented in the sample as a whole.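 Note: values are percent growth. 100 is the growth of untreated cells, values between 100 and 0 indicate rising inhibition; between -100 and 0 indicates cell death.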 Unmarked numbers belong to inactive results. The source made the active and inactive calls. Rule for the calls: active = growth percent below 10; inactive = the rest.

What follows are compounds tested on NCI-H460 lung (assay: NCI-60 one-dose screen, 48 h (100 = growth as untreated, 0 = no growth, -100 = all killed)). Conditions: 10 µM unless noted.

| Structure (SMILES) | growth |
| --- | --- |
| Oc1ccc(/C=N/NC(=S)Nc2ccccc2)nc1 | 2.79% (active) |
| COc1ccccc1OC(=O)Oc1ccccc1OC | 108% and 104% |
| O=C1C=CC(=O)N1C1c2ccccc2-c2ccccc21 | 96.5% |
| O=C(CC1(O)C(=O)Nc2c(Cl)ccc(Cl)c21)c1ccc(Cl)cc1Cl (configuration not stated) | 108% |
| Cc1cc2nc(CS)[nH]c2cc1C | 93% |
| O=C(Nc1cccc(Br)c1)Oc1ccc(Cl)c2cccnc12 | 12.2% [100 µM] |
| CN(C)c1ccc(N=Nc2cccc3ccccc23)cc1 | 92.7% |
| O=[N+]([O-])c1ccc(N=Nc2ccc(O)cc2O)cc1 | 66% |
| CC(C)(C)CC(C)(C)c1ccc(OCCSC(=N)N)cc1 | 35% |
| CCCCCCCCCCCCCCCC[N+](C)(CCO)Cc1cnc[nH]1 (configuration not stated) | -93.3% (active) |
| Nc1nc(N)c2nc(CNc3ccc(C(=O)NC(CCC(=O)O)C(=O)O)cc3)cnc2n1 (configuration not stated) | 15.2% and 12.2% |
| Cc1ccc2c(ccc3c[n+]4c5ccccc5ccc4n32)c1 | 1.99% (active) |
| CN(Cc1cnc2nc(N)nc(N)c2n1)c1ccc(C(=O)NC(CCC(=O)O)C(=O)O)cc1 (configuration not stated) | 16.4% |
| NC(=S)N/N=C\c1nccc2c(C(F)(F)C(F)(F)C(F)(F)F)cccc12 | -25.9% (active) |
| CCC(CC)COC(=O)c1ccc(O)c(O)c1 | 73.8% |
| O=C(/C=C/C=C/c1ccccc1)c1ccco1 | 94.7% |
| C/C=C1\SC(=S)NC1=O | 107% |
